Screening results as filed in PubChem.
TDP1 cell CPT: DT40-hTDP1 cell growth loss with CPT. chicken DT40 Tdp1-/-;hTDP1 cells + 20 nM CPT, ATP luminescence, 48 h. Potency, µM (top dose mostly 46.2 µM), for inactives: top-dose activity change, negative = growth inhibition, hits mostly inhibitors. 420,000 tested, 12% active; also: potency is read from the fitted curve at half-maximal effect; % is scaled to controls: 0 for no effect and ±100 for the full control effect; nearly all actives have a fitted effect of over 55% in size
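Chicken DT40 Tdp1-/- cells stably complemented with human TDP1 were seeded at 400 cells/well in medium containing 20 nM camptothecin, exposed to pin-transferred compounds, and grown at 37 °C for at least 48 hr. Viability was read as ATP luminescence.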
DT40 TDP1 no CPT: qHTS for Inhibitors of human tyrosyl-DNA phosphodiesterase 1 (TDP1): qHTS in cells in absence of CPT; DT40 Tdp1-/- hTDP1 cells, no CPT, ATP luminescence, 48 h; Potency, µM (doses to about 46.2 µM), inactives show top-dose activity change, negative = growth inhibition, hits mostly inhibitors; 420,000 tested, 15% active; AID 686978, 2013; also: potency is read from the fitted curve at half-maximal effect; % is scaled to controls: 0 for no effect and ±100 for the full control effect; nearly all actives have a fitted effect of over 55% in size
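No-CPT arm: Tdp1-/-;hTDP1 DT40 cells (400/well) plus compounds, incubated ≥48 hr at 37 °C. Readout CellTiter-Glo luminescence.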
HepG2 tox: counter-screen for TGF-b inhibitors: cytotoxicity in HepG2 cells; 410,000 tested, 0.76% active; HepG2 CAGA-GFP viability, ATP luminescence, 18 h; Potency, µM (series often up to 46.1 µM), for the others: top-dose activity change, negative = cytotoxicity, most hits filed as cytotoxic; also: potency is read from the fitted curve at half-maximal effect
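HepG2 CAGA-GFP cells (1000/well, DMEM with 1% FBS) received compound, then TGF-beta at 500 pg/mL final, and were incubated 18 hours at 37 degrees C. Viability was read by CellTiter-Glo luminescence. Media-only wells were set as complete cell-killing and DMSO as no toxicity.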
TGFb inhibitor: blocks TGF-b signaling | 410,000 tested, 1.2% active | AID 588855 | HepG2 CAGA-GFP TGF-b/SMAD3 reporter, GFP fluorescence, 18 h; TGF-beta stimulated, 500 pg/mL final | Potency, µM (titrated, usually from 46.1 µM), without a hit: at the highest dose activity, negative = inhibition, hits mostly inhibitors; also: potency is read from the fitted curve at half-maximal effect; % is scaled to controls: 0 for no effect and ±100 for the full control effect; nearly all actives have a fitted effect of over 65% in size
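First, reporter cells (HEPG2 CAGA-GFP) rested 2 h at 37 degrees C. Next, compounds were pinned in and TGF-beta added to 500 pg/mL final. After 18 h, GFP was imaged per cell and summed per well.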
IL1B secr inh: inflammasome signaling inhibition, IL-1 beta readout | 360,000 tested, 4.7% active | activity change, % at 57.5 µM | THP-1 LPS/ATP IL-1B secretion, AlphaLISA, 16 h; hits give low values; in the data active = activity change below about -50%; inconclusive = mostly about -30% to -49%; also: % is scaled to controls: 0 for no effect and ±100 for the full control effect
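Secreted IL-1B measured by AlphaLISA bead assay after 16 h compound exposure of THP-1 cells; compounds (final up to 57.5 uM) added 1 h before LPS (250 ng/mL) and ATP (1.25 mM) stimulation; lower signal means less secretion.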
TDP1 block: inhibitors of human tyrosyl-DNA phosphodiesterase TDP1. Q9NUW8. recombinant TDP1, AlphaScreen DNA substrate cleavage. Potency, µM (series often up to 130 µM), inactives show at the highest dose activity change, negative = inhibition, most hits filed as inhibitors. 350,000 tested, 0.28% active. AID 485290; also: potency is read from the fitted curve at half-maximal effect; % is scaled to controls: 0 for no effect and ±100 for the full control effect; nearly all actives have a fitted effect of over 40% in size
Target sequence (Q9NUW8 whole entry, looked up): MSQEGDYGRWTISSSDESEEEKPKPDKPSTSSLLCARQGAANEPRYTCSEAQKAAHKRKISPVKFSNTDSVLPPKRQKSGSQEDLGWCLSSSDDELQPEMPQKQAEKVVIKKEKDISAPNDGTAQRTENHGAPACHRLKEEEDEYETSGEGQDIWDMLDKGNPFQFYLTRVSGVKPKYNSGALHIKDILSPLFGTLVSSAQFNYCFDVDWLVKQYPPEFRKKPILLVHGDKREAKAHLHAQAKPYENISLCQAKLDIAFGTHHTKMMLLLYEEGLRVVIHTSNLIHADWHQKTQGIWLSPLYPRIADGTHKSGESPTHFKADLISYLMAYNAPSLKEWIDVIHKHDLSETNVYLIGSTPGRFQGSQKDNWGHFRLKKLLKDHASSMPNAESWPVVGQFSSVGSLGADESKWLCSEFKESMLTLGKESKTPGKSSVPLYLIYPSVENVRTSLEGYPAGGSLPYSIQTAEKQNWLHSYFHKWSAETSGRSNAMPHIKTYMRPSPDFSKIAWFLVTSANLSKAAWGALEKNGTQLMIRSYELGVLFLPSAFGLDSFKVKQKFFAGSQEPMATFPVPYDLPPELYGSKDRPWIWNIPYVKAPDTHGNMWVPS
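Steps: enzyme plus compound, 15 min RT; add biotin/phosphotyrosine-FITC oligonucleotide (15 nM final), react 5 min; add donor/acceptor beads (10 ug/ml final), 10 min; read AlphaScreen. Tdp1 at 1 nM final.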
* marks the source's active call; other numbers are inactive results; ? = inconclusive; / = not tested or not shown; [ ] = remark or other dose. Only some compounds are listed: those with a hit (about 19% of all), similar ones and a draw of the others. Unless noted, calls follow the shape of the dose curve; as a rule, active = well fitted curve in the direction sought with a large enough effect; inconclusive = small, poorly fitted or top-dose-only effect, or another doubt; inactive = no such curve, though single readings can be large; an effect the other way counts as inactive or inconclusive.

SMILES	TDP1 cell CPT	DT40 TDP1 no CPT	HepG2 tox	TGFb inhibitor	IL1B secr inh	TDP1 block
CC1=C(C(=O)OC(C)C)C(c2cn(-c3ccccc3)nc2-c2cccs2)NC(=O)N1 (centres undefined)	?	23µM*	-4%	6%	14	8%
CC1CCN(C(=O)CSc2c(C(C)C)cnc3c2c(=O)n(C)c(=O)n3C)CC1	26µM*	16µM*	-10%	-12%	/	3%
Cc1ccc(/C=C/c2nc3ccccc3c(=O)[nH]2)cc1	?	?	-6%	-7%	-11	10%
O=C(c1[nH]c(C(F)(F)F)nc1-c1ccccc1)N1CCc2c([nH]c3ccccc23)C1	5.8µM*	5.8µM*	-21%	-13%	56	/
C=C(C(C)=O)C(O)c1cccc(OC)c1 (centres undefined)	/	/	/	/	/	6%
O=C(Cn1c(=O)nc(-c2ccccc2)c2ccccc21)Nc1ccc(Cl)cc1F	-13%	-25%	-1%	-13%	/	5%
CCN1c2ccccc2-c2nc3ccccc3n2C1c1ccccn1 (centres undefined)	?	16µM*	7%	-15%	-17	-6%
CC(O)CN(CC(C)O)c1ccc2c(c1)Cc1cc([N+](=O)[O-])ccc1-2 (centres undefined)	18µM*	15µM*	-9%	30%	?	/
COc1c2c(cc3c1C(c1c(O)c4ccccc4oc1=O)N(C)CC3)OCO2 (centres undefined)	-11%[9.04 µM]	4%[9.04 µM]	/	/	/	1%
Cc1[nH]c2ccccc2c1/C=C/c1cc[n+](C)cc1	0.65µM*	0.92µM*	0%	92%	9	3%
COC(=O)COc1ccc(/C=N/NS(=O)(=O)c2ccccc2)cc1	1%	-13%	-18%	-11%	-92*	/
COc1cc(SC#N)ccc1N=Cc1c(C)[nH]n(-c2cccc3ccccc23)c1=O	10µM*	10µM*	-2%	-14%	-76*	6%
Cc1ccc(OCc2ccc(C(=O)O)o2)cc1C	-14%	22%	-4%	-6%	-15	/
COc1ccc(-n2c3c(c(=O)[nH]c2=O)C(C(F)(F)F)(C(F)(F)F)N=C(CC(C)C)N3)cc1	-25%	-16%	3%	-1%	13	1%
CC(=O)N1CCN(C(C(=O)Nc2c(C)cccc2C)c2ccccc2OC(F)(F)F)CC1 (centres undefined)	0%	-6%	/	/	19	/
COc1ccc(CNCCCSc2nnnn2-c2ccccc2)cc1	?	?	-36%	14%	/	-1%
COc1ccc(OC)c(/C=C/C(=O)c2ccc(Cl)cc2)c1	18µM*	?	-89%	?	-89*	-6%
C=CCNC(=S)Nc1nc2c(cc1C(=O)OCC)CCCC2	?	23µM*	-7%	-1%	5	1%
C[C@@H]1COC(=O)[C@@H](Cc2ccc(F)cc2)C/C=C\C[C@H](CC(=O)N(CCO)Cc2ccccc2)C(=O)N1	?	?	-19%	-5%	-8	-7%
O=C(CSc1nc2nn(-c3ccccc3)c(=O)c-2c2n1CCCCC2)Nc1ccccc1[N+](=O)[O-]	21µM*	?	2%	?	4	2%
Cc1ccc(OCCOCCn2c(-c3ccc(Cl)cc3)nc3ccccc3c2=O)cc1	-18%	-9%	-1%	-18%	/	/
Cc1ccc(CNC(=O)CCn2cnc3ccccc3c2=O)cc1	-3%	0%	1%	7%	/	2%
Cc1csc(Nc2ccccc2)[n+]1-c1ccccc1	-20%	?	-21%	3%	-20	6%
Cc1c(C(=O)NC(=S)Nc2ccc(NC(=O)c3cccs3)cc2)cccc1[N+](=O)[O-]	?	13µM*	4%	4%	14	/
CCOC(=O)N1CCN(C(=O)CN(C)S(=O)(=O)c2ccc(F)cc2)CC1	9%	9%	5%	3%	1	/
O=C(N/N=C/C(Br)=C/c1ccccc1)NC1CCCCC1	9.2µM*	15µM*	-60%	?	-94*	0%
COc1ccc(OC)c(CCNc2nc3cc(OC)c(OC)cc3c3nc(-c4cccnc4)nn23)c1	-6%	-16%	3%	5%	/	1%
